Reference: PubChem BioAssay AID1159580 (chemical genetic matrix, 2015)
Out of some 5,500 compounds screened, about 2,000 (36%) were called active. Another 18% or so got no clear call; they are omitted. Rule as the data show it: active = normalized growth mostly below about 0.91 (no sharp cut-off); inconclusive = no clear call, values can overlap the other calls; inactive = mostly above about 0.92. The list shows a part of the results.

Test: chemical genetic growth profiling, strain panel (AID 1159580);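 also: tested at 20 µM; growth read once vehicle control cultures reached saturation at 30 °C; 1 = growth at the plate median or of vehicle wells; lower values mean less growth of the strain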
Conditions: growth OD

Measured: normalized growth

C=C[C@H]1CN2CC[C@H]1C[C@@H]2[C@H](O)c1ccnc2ccccc12
inactive: S. cerevisiae deletion strains, locus YKL009W, strain mrt4, active compounds read low 0.976 | S. cerevisiae deletion strains, locus YKL068W, active compounds read low 0.979 | S. cerevisiae deletion strains, locus YKL085W, strain MDH1 (second series), active compounds read low 0.972 | S. cerevisiae deletion strains, locus YKL085W, strain MDH1, active compounds read low 0.972 | S. cerevisiae deletion strains, locus YKL160W, strain elf1, active compounds read low 0.991 | S. cerevisiae deletion strains, locus YKL190W, strain CNB1, active compounds read low 0.99 | S. cerevisiae deletion strains, locus YKR001C, strain vps1, active compounds read low 0.997 | S. cerevisiae deletion strains, locus YKR026C, strain gcn3, active compounds read low 0.991 | S. cerevisiae deletion strains, locus YKR091W, strain srl3, active compounds read low 0.979 | S. cerevisiae deletion strains, locus YLL001W, strain dnm1, active compounds read low 0.989 | S. cerevisiae deletion strains, locus YLL026W, active compounds read low 0.995 | S. cerevisiae deletion strains, locus YLL041C, strain sdh2, active compounds read low 0.987 | S. cerevisiae deletion strains, locus YLR027C, strain aat2, active compounds read low 0.992 | S. cerevisiae deletion strains, locus YLR039C, strain RIC1, active compounds read low 0.98 | S. cerevisiae deletion strains, locus YLR058C, strain SHM2, active compounds read low 0.992 | S. cerevisiae deletion strains, locus YLR102C, strain apc9, active compounds read low 0.988 | S. cerevisiae deletion strains, locus YLR113W, strain HOG1, active compounds read low 0.967 | S. cerevisiae deletion strains, locus YLR221C, strain rsa3, active compounds read low 1.02 | S. cerevisiae deletion strains, locus YLR258W, strain gsy2, active compounds read low 0.991 | S. cerevisiae deletion strains, locus YLR262C, strain YPT6 (second series), active compounds read low 1.01 | S. cerevisiae deletion strains, locus YLR262C, strain YPT6, active compounds read low 0.983 | S. cerevisiae deletion strains, locus YLR268W, strain sec22, active compounds read low 0.937 | S. cerevisiae deletion strains, locus YLR320W, strain mms22, active compounds read low 0.998 | S. cerevisiae deletion strains, locus YLR330W, strain CHS5, active compounds read low 0.986 | S. cerevisiae deletion strains, locus YLR342W, strain FKS1 (second series), active compounds read low 1.11 | S. cerevisiae deletion strains, locus YLR342W, strain FKS1, active compounds read low 0.984 | S. cerevisiae deletion strains, locus YLR357W, strain rsc2, active compounds read low 0.976 | S. cerevisiae deletion strains, locus YLR370C, strain arc18, active compounds read low 0.994 | S. cerevisiae deletion strains, locus YLR371W, strain rom2, active compounds read low 0.977 | S. cerevisiae deletion strains, locus YLR384C, strain iki3, active compounds read low 0.995 | S. cerevisiae deletion strains, locus YLR418C, strain cdc73, active compounds read low 0.982 | S. cerevisiae deletion strains, locus YML016C, strain PPZ1, active compounds read low 0.999 | S. cerevisiae deletion strains, locus YML032C, strain rad52, active compounds read low 0.968 | S. cerevisiae deletion strains, locus YML120C, strain ndi1, active compounds read low 1.01 | S. cerevisiae deletion strains, locus YML124C, strain tub3, active compounds read low 0.986 | S. cerevisiae deletion strains, locus YMR058W, strain fet3, active compounds read low 0.982 | S. cerevisiae deletion strains, locus YMR078C, strain ctf18, active compounds read low 0.983 | S. cerevisiae deletion strains, locus YMR125W, strain sto1, active compounds read low 0.977 | S. cerevisiae deletion strains, locus YMR129W, active compounds read low 0.988 | S. cerevisiae deletion strains, locus YMR205C, strain PFK2, active compounds read low 0.988 | S. cerevisiae deletion strains, locus YMR223W, strain ubp8, active compounds read low 1.01 | S. cerevisiae deletion strains, locus YMR231W, strain pep5, active compounds read low 0.979 | S. cerevisiae deletion strains, locus YMR263W, strain SAP30, active compounds read low 0.989 | S. cerevisiae deletion strains, locus YMR307W, strain GAS1, active compounds read low 1.09 | S. cerevisiae deletion strains, locus YNL067W, strain RPL9B, active compounds read low 0.977 | S. cerevisiae deletion strains, locus YNL071W, strain lat1, active compounds read low 0.988 | S. cerevisiae deletion strains, locus YNL128W, strain TEP1, active compounds read low 0.982 | S. cerevisiae deletion strains, locus YNL153C, strain GIM3, active compounds read low 0.991 | S. cerevisiae deletion strains, locus YNL183C, strain NPR1, active compounds read low 0.951 | S. cerevisiae deletion strains, locus YNL209W, strain ssb2, active compounds read low 0.995 | S. cerevisiae deletion strains, locus YNL233W, strain BNI4, active compounds read low 0.985 | S. cerevisiae deletion strains, locus YNL248C, strain rpa49, active compounds read low 0.982 | S. cerevisiae deletion strains, locus YNL250W, strain rad50, active compounds read low 0.986 | S. cerevisiae deletion strains, locus YNL271C, strain bni1, active compounds read low 0.983 | S. cerevisiae deletion strains, locus YNL298W, strain CLA4, active compounds read low 0.985 | S. cerevisiae deletion strains, locus YNL307C, strain MCK1, active compounds read low 0.992 | S. cerevisiae deletion strains, locus YNL322C, strain KRE1 (second series), active compounds read low 0.975 | S. cerevisiae deletion strains, locus YNL322C, strain KRE1, active compounds read low 0.992 | S. cerevisiae deletion strains, locus YNR049C, strain mso1, active compounds read low 0.986 | S. cerevisiae deletion strains, locus YNR052C, strain pop2, active compounds read low 0.992 | S. cerevisiae deletion strains, locus YOL006C, strain TOP1, active compounds read low 0.992 | S. cerevisiae deletion strains, locus YOL012C, strain htz1 1.51 | S. cerevisiae deletion strains, locus YOL147C, strain pex11, active compounds read low 0.979 | S. cerevisiae deletion strains, locus YOR001W, strain rrp6, active compounds read low 1.01 | S. cerevisiae deletion strains, locus YOR061W, strain CKA2, active compounds read low 0.986 | S. cerevisiae deletion strains, locus YOR069W, strain VPS5, active compounds read low 0.997 | S. cerevisiae deletion strains, locus YOR070C, strain gyp1, active compounds read low 1 | S. cerevisiae deletion strains, locus YOR080W, strain dia2, active compounds read low 0.985 | S. cerevisiae deletion strains, locus YOR083W, strain WHI5, active compounds read low 0.991 | S. cerevisiae deletion strains, locus YOR106W, strain vam3, active compounds read low 0.999 | S. cerevisiae deletion strains, locus YOR136W, strain idh2, active compounds read low 1 | S. cerevisiae deletion strains, locus YOR144C, strain elg1, active compounds read low 0.983 | S. cerevisiae deletion strains, locus YOR184W, strain ser1, active compounds read low 0.982 | S. cerevisiae deletion strains, locus YOR231W, strain MKK1, active compounds read low 0.983 | S. cerevisiae deletion strains, locus YOR265W, strain rbl2, active compounds read low 1 | S. cerevisiae deletion strains, locus YOR270C, strain vph1, active compounds read low 1 | S. cerevisiae deletion strains, locus YOR290C, strain snf2, active compounds read low 0.982 | S. cerevisiae deletion strains, locus YOR316C, strain cot1, active compounds read low 0.972 | S. cerevisiae deletion strains, locus YPL051W, strain arl3, active compounds read low 0.994 | S. cerevisiae deletion strains, locus YPL055C, strain LGE1, active compounds read low 0.997 | S. cerevisiae deletion strains, locus YPL078C, strain atp4, active compounds read low 0.99 | S. cerevisiae deletion strains, locus YPL106C, strain sse1, active compounds read low 0.967 | S. cerevisiae deletion strains, locus YPL240C, strain hsp82, active compounds read low 0.999 | S. cerevisiae deletion strains, locus YPL241C, strain CIN2, active compounds read low 0.989 | S. cerevisiae deletion strains, locus YPL256C, strain CLN2, active compounds read low 0.978 | S. cerevisiae deletion strains, locus YPR119W, strain clb2, active compounds read low 0.974 | S. cerevisiae deletion strains, locus YPR141C, strain kar3, active compounds read low 0.981 | S. cerevisiae deletion strains, locus YPR163C, strain tif3, active compounds read low 0.977 | S. cerevisiae deletion strains, locus YPR167C, strain met16, active compounds read low 0.979 | S. cerevisiae deletion strains, strain wtn01, active compounds read low 0.98 | S. cerevisiae strains, strain wild type, active compounds read low 1
